# Assay results taken from PubChem BioAssay (NCATS).
# Records with an inconclusive call do not appear. Active and inactive are the calls of the source. Calls come from the whole dose curve; as a rule, active = well fitted curve in the direction sought with a large enough effect; inconclusive = small, poorly fitted or top-dose-only effect, or another doubt; inactive = no such curve, though single readings can be large; an effect the other way counts as inactive or inconclusive.
# Experiments:
# [1] = Quantitative highthroughput screen to assess conditional lethalithy of P12 Ichikawa cells grown in RPMI1640 with untreated serum (RPMI+s) (AID 1963881); conditions: Potency: viability; note: nearly all actives have a fitted effect of over 35% in size
# Procedure, shortened: (§1)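 Each medium arm—HPLM with 10% dialyzed FBS, or RPMI1640 with 5 mM glucose and 10% untreated or dialyzed FBS—was screened against an 11-point, 3-fold compound titration for 48 h at 37 °C, with CellTiter-Glo luminescence as endpoint.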
# [2] = Quantitative highthroughput screen to assess conditional lethalithy of SEM cells grown in Human Plasma-Like Medium with dialyzed fetal bovine serum (HPLM+ds) (AID 1963882); note: nearly all actives have a fitted effect of over 35% in size
# Procedure, shortened: as §1
# [3] = Quantitative highthroughput screen to assess conditional lethalithy of SEM cells grown in RPMI1640 with dialyzed fetal bovine serum (RPMI+ds) (AID 1963884); note: nearly all actives have a fitted effect of over 35% in size
# Procedure, shortened: as §1
# [4] = Cellular viability qHTS for adrenocortical cancer (ACC) cell line NCI-H295R (AID 1963990); note: nearly all actives have a fitted effect of over 60% in size
# Procedure, shortened: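 CellTiter-Glo ATP luminescence, read 48 h after compound addition, measured viability of NCI-H295R adrenocortical cells grown serum-free with ITS. Final concentrations spanned up to 46 uM. Data normalized to DMSO and doxorubicin, fitted for IC50 and maximal response.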
# [5] = Cellular viability qHTS for adrenocortical cancer (ACC) cell line SW-13 (AID 1963989); conditions: SW-13 ACC cells viability, CellTiter-Glo, 48 h; activity (max response): hits give low values; note: nearly all actives have a fitted effect of over 65% in size;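 for activity (max response): cells grown in serum-free medium with ITS supplement; % is set by controls: 0 for no effect and ±100 for the full control effect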
# Procedure, shortened: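 Viability was read as CellTiter-Glo luminescence after 48 h compound treatment (up to 46 uM final) of SW-13 cells grown serum-free; titration curves were fit with a four-parameter logistic model to give IC50 and efficacy.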
# [6] = Quantitative highthroughput screen to assess conditional lethalithy of SEM cells grown in RPMI1640 with unreated serum (RPMI+s) (AID 1963883); note: nearly all actives have a fitted effect of over 35% in size
# Procedure, shortened: as §1
# Potency is the fitted concentration of half-maximal effect.
structure (smiles),measurement,setting,value
Fc1ccc([C@@H]2CCNC[C@H]2COc2ccc3c(c2)OCO3)cc1,Potency,[1],14.8 µM (active)
same,Potency,[2],14.8 µM (active)
same,Potency,[3],14.8 µM (active)
CC1=C(C(=O)Nc2cc3cn[nH]c3cc2F)C(c2ccc(C(F)(F)F)cc2)CC(=O)N1 (stereo unspecified),Potency,[1],10.5 µM (active)
same,Potency,[4],inactive
C[C@]12CC[C@H]3[C@@H](CCC4=CC(=O)CC[C@@]43C)[C@@H]1CC[C@@H]2C(=O)CO,activity (max response),[5],-8.44% (inactive)
CO[C@H]1C[C@@H]2CC[C@@H](C)[C@@](O)(O2)C(=O)C(=O)N2CCCC[C@@H]2C(=O)O[C@H]([C@H](C)C[C@@H]2CC[C@H](OCCO)[C@H](OC)C2)CC(=O)[C@H](C)C=C(C)[C@@H](O)[C@@H](OC)C(=O)[C@H](C)C[C@H](C)C=CC=CC=C1C,Potency,[2],0.59 µM (active)
CC(C)NC[C@@H](C(=O)N1CCN(c2ncnc3c2[C@H](C)C[C@H]3O)CC1)c1ccc(Cl)cc1,Potency,[2],0.296 µM (active)
same,Potency,[6],0.296 µM (active)
C[C@]12CC[C@@H]3c4ccc(O)cc4CC[C@H]3[C@H]1CC[C@H]2O,Potency,[6],18.7 µM (active)
same,Potency,[3],20.9 µM (active)
CN(C)CCOc1ccc(C(=C(CCCl)c2ccccc2)c2ccccc2)cc1,Potency,[2],5.9 µM (active)
same,Potency,[6],3.32 µM (active)
CC(C)N(CCCNC(=O)Nc1ccc(C(C)(C)C)cc1)C[C@H]1O[C@@H](n2cc(Br)c3c(N)ncnc32)[C@H](O)[C@H]1O,Potency,[6],20.9 µM (active)
CCOC(=O)c1ccc(O)c(O)c1,Potency,[4],inactive
CC(C)[N+](C)(CCOC(=O)C1c2ccccc2Oc2ccccc21)C(C)C,Potency,[4],inactive
CCC(=O)O[C@]1(C(=O)COC)[C@@H](C)C[C@H]2[C@@H]3CCC4=CC(=O)C=C[C@]4(C)C3(F)[C@@H](O)C[C@@]21C (stereo partly specified),activity (max response),[5],1.6% (inactive)
same,Potency,[4],inactive
CCN(c1cc(-c2ccc(CN3CCOCC3)cc2)cc(C(=O)NCc2c(C)cc(C)[nH]c2=O)c1C)C1CCOCC1,activity (max response),[5],-2.62% (inactive)
same,Potency,[4],inactive
COc1ccc(-c2cc(C(F)F)nn2-c2ccc(S(N)(=O)=O)cc2)cc1F,activity (max response),[5],-7.1% (inactive)
same,Potency,[4],inactive
CCN(CC)CCNC(=O)COc1ccc(OC)cc1,activity (max response),[5],-8.99% (inactive)
same,Potency,[4],inactive
O=C(O)c1ccccc1-c1ccc(/C=c2\sc3nc4cc(Br)cnc4n3c2=O)o1,activity (max response),[5],-2.9% (inactive)
same,Potency,[4],inactive
CCCCCCCCCCCCOCCO,activity (max response),[5],0.306% (inactive)
same,Potency,[4],inactive
Cc1nnc(SCC2=C(C(=O)O)N3C(=O)[C@@H](NC(=O)Cn4cnnn4)[C@H]3SC2)s1,activity (max response),[5],10% (inactive)
same,Potency,[4],inactive
OC(CCCN1CCCCC1)(c1ccccc1)c1ccccc1,activity (max response),[5],-5.81% (inactive)
same,Potency,[4],inactive
O=C1NC(=O)/C(=C\c2ccc(-c3ccc(F)cc3)o2)S1,activity (max response),[5],3.49% (inactive)
same,Potency,[4],inactive
Cc1cc(C)cc(OCC2CNC(=O)O2)c1 (stereo unspecified),activity (max response),[5],4.02% (inactive)
same,Potency,[4],inactive
CC(=O)OCC(=O)[C@@]1(O)[C@H](C)C[C@H]2[C@@H]3CCC4=CC(=O)C=C[C@]4(C)[C@@]3(F)[C@@H](O)C[C@@]21C,activity (max response),[5],2.72% (inactive)
same,Potency,[4],inactive
COc1ccc(Cl)c(Nc2nc3ccccc3nc2NS(=O)(=O)c2cccc(NC(=O)C(C)(C)N)c2)c1,Potency,[5],25.1 µM (active)
same,Potency,[4],20 µM (active)
COc1cc(/C=C(\C#N)C(=O)Nc2nnc(C(F)(F)F)s2)ccc1OCc1ccc(C(F)(F)F)cc1C(F)(F)F,activity (max response),[5],-15.8% (inactive)
same,Potency,[4],inactive
CCCCC(=O)OCC(=O)[C@H]1[C@H](C)C[C@H]2[C@@H]3C[C@H](F)C4=CC(=O)C=C[C@]4(C)[C@@]3(F)[C@@H](O)C[C@@]21C,activity (max response),[5],5.4% (inactive)
same,Potency,[4],inactive
CCS(=O)(=O)N1CCC(C(C)n2c(C)c(C(=O)NCc3c(OC)cc(C)[nH]c3=O)c3ccccc32)CC1 (stereo unspecified),activity (max response),[5],-8.74% (inactive)
same,Potency,[4],inactive
CCCCC[C@H](O)/C=C/[C@H]1[C@H](O)CC(=O)[C@@H]1CCCCCCC(=O)O,activity (max response),[5],1.24% (inactive)
same,Potency,[4],inactive
N[C@@H](CCC(=O)O)C(=O)N[C@@H](Cc1c[nH]c2ccccc12)C(=O)O,activity (max response),[5],9.67% (inactive)
same,Potency,[4],inactive
Cc1ccc(NC(=O)[C@H]2CCCN(C(=O)c3c(C)cccc3F)[C@H]2c2ccc(NC3CCCC3)cc2)cc1C(F)(F)F,activity (max response),[5],-13.2% (inactive)
same,Potency,[4],inactive
CN1C(N)=N[C@](C)(c2cc(NC(=O)c3ccc(F)cn3)ccc2F)CS1(=O)=O,activity (max response),[5],-4.84% (inactive)
same,Potency,[4],inactive
O=C(O)Cn1c(=O)n(Cc2ccc(Br)cc2F)c(=O)c2ccc(Cl)cc21,activity (max response),[5],14.5% (inactive)
same,Potency,[4],inactive
